Consider 21 compounds from PubChem BioAssay (NCI).

A short description of test [1]: NCI Yeast Anticancer Drug Screen. Data for the rad50 strain (AID 155).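 Note: 0% = growth of vehicle-only cultures of the same strain.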 The note with it: S. cerevisiae rad50 strain growth inhibition; at 50.0 µM; hits give high values. An outline of the steps: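 Genetically altered yeast (DNA repair pathway); compound treatment; growth inhibition vs vehicle ctrl.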
A short description of test [2]: NCI Yeast Anticancer Drug Screen. Data for the mec2-1 strain (AID 157). The note with it: S. cerevisiae mec2-1 strain, at 50.0 µM, hits give high values. An outline of the steps:
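mec2-1 yeast strain, carrying an alteration in DNA damage repair or cell cycle control, was exposed to compounds; growth inhibition was measured relative to vehicle-treated controls.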

Test [3] in a line: NCI Yeast Anticancer Drug Screen. Data for the sgs1 mgt1 strain (AID 161).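 Note: 0% = growth of cultures given vehicle only.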 The note with it: S. cerevisiae sgs1 mgt1 strain, at 50.0 µM, hits give high values. In outline:
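Yeast cells carrying a defined DNA-repair defect were exposed to test compounds. Growth inhibition was measured relative to vehicle-treated controls.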

A short description of test [4]: NCI Yeast Anticancer Drug Screen. Data for the cln2 rad14 strain (AID 165).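 Note: 0% = growth equal to vehicle treated cultures.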 Conditions: S. cerevisiae cln2 rad14 strain, at 50.0 µM, hits give high values. An outline of the steps: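 Yeast carrying cln2 and rad14 alterations (cell cycle control and DNA damage repair) were exposed to compounds. Growth inhibition was measured against vehicle-treated controls.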
A short description of test [5]: NCI Yeast Anticancer Drug Screen. Data for the bub3 strain (AID 167). The note with it: S. cerevisiae bub3 mutant strain, at 50.0 µM, hits give high values. An outline of the steps: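 Yeast carrying a defined mutation is treated with each compound, and growth is compared with that of vehicle-exposed cells to give inhibition.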
Test [6] can be described thus: NCI Yeast Anticancer Drug Screen. Data for the mlh1 rad18 strain (AID 175). Conditions: S. cerevisiae mlh1 rad18 strain growth inhibition; at 50.0 µM; hits give high values. In outline: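 Growth inhibition of the yeast strain was measured after compound exposure and expressed relative to vehicle-treated controls. The strain carries defined defects in DNA damage repair.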

The structures appear in SMILES notation. The panel holds about 79,000 compounds, 15% with a hit somewhere; the sample as a whole holds those more often. Values without a mark were called inactive. Calls of active or inactive are those of the source. Cut-off read from the data, not from the text of the source: active = growth inhibition above about 70%; inactive = the rest.

Turning to `CCn1c(=O)c2c3cc(OC(C)=O)ccc3oc2c2ccc(OC(C)=O)cc21`, the growth inhibition was -23.3% in test [1]; -24.4% in test [2]; -6.8% in test [3]; 10.3% in test [4]; 12.9% in test [5]; -4.75% in test [6].
On to `COc1cc(C(=O)NN(C)C)cc(OC)c1OC`, for which the growth inhibition in test [1] is 13.5%; in test [2], 0.65%; in test [3], -9.95%; in test [4], 10.8%; in test [5] it was -7.95%; in test [6], -18.5%.
Turning to `COc1cccc(C(c2cc3c(cc2O)OCO3)N2CCOCC2)c1O` (stereo unspecified), the growth inhibition in test [1] is 15.9%; in test [2] it was 30.6%; in test [3], 51.4%; in test [4] it was 8.7%; in test [5], 1.35%; in test [6] it was 77.4% (active).
For `CCOc1ncc(C(=O)c2ccc(C)cc2)c(OCC)n1`, the growth inhibition was -8.55% in test [1]; -20.4% in test [2]; -6.2% in test [3]; -58.9% in test [4]; 3.6% in test [5]; -20.4% in test [6].
With `O=C(NNC1=NCCN1Cc1ccccc1)c1cccc(Cl)c1`, the growth inhibition in test [1] was -6.1%; in test [2], -25.4%; in test [3] it was 13.3%; in test [4], 14.6%; in test [5] it was -0.8%; in test [6], 2.15%.
On to `CC(=O)C1=CCC2[C@H]3CC=C4C[C@H](O)CC[C@@]4(C)C3CC[C@@]12C` (stereo partly specified), for which the growth inhibition is 21.2% in test [1]; 55.2% in test [2]; 49.8% in test [3]; 17.9% in test [4]; 58.6% in test [5]; 37.7% in test [6].
For the compound `CC(C)(C)C(=O)Nc1ccccc1`, the growth inhibition in test [1] was 37.7%; in test [2], 17%; in test [3] it was 0.2%; in test [4] it was 1.55%; in test [5] it was -12.4%; in test [6], 23%.
Take `COc1cc(C2C(C(C)=O)=C(C)Oc3cc4c(cc32)OCO4)cc(OC)c1O` (stereo unspecified): the growth inhibition in test [1] was 21.1%; in test [2], 2.5%; in test [3], -0.25%; in test [4], 4.15%; in test [5], 10.1%; in test [6], 35.5%.
Regarding `CC1CCC(O)CC1C` (stereo unspecified), the growth inhibition in test [1] is -17.9%; in test [2] it was -24.6%; in test [3] it was -57%; in test [4] it was 27.2%; in test [5], -33.6%; in test [6] it was -10.1%.
For the compound `CCCCC(CC)(CO)CO`, the growth inhibition was 11.2% in test [1]; 3.95% in test [2]; 5.35% in test [3]; 1.05% in test [4]; -4.55% in test [5]; 16.6% in test [6].
For `CCCCC(c1nc2c(c3c1CCCC3)CCCC2)C(O)(C(F)(F)F)C(F)(F)F` (stereo unspecified), the growth inhibition is 13.1% in test [1]; 7% in test [2]; 10.2% in test [3]; -4.15% in test [4]; -2.1% in test [5]; 16.4% in test [6].
`CC(=O)Oc1ccc(C2(OC(C)=O)c3ccccc3C(=O)c3ccccc32)cc1`: the growth inhibition in test [1] is 11.5%; in test [2], 9.9%; in test [3], 34.4%; in test [4], 34.1%; in test [5], -8.5%; in test [6], 31.8%.
Consider `Cn1c(N)c(C(=O)/C=C/c2ccccc2)c(=O)n(C)c1=O`, for which the growth inhibition was 11.4% in test [1]; -17.5% in test [2]; 17.9% in test [3]; 17.1% in test [4]; -3.85% in test [5]; 5.8% in test [6].
Consider `COC1=C(C)C(=O)C2=C(C1=O)C1C3CC4=C(C(=O)C(OC)=C(C)C4=O)C(CNC(=O)C(C)O)N3C(C#N)C(C2)N1C` (stereo unspecified), for which the growth inhibition in test [1] is 15.9%; in test [2], 0.85%; in test [3] it was 8.9%; in test [4], 32.8%; in test [5], -3.45%; in test [6], 41.5%.
As for `Nc1nc(O)c(N)c(=O)[nH]1`, the growth inhibition in test [1] is -18.2%; in test [2], -16.9%; in test [3] it was -15.8%; in test [4], -17.8%; in test [5] it was -4.05%; in test [6], -20.9%.
Take `O=C1c2ccccc2S[C@@H](O)[C@@H]2CCCN12`: the growth inhibition was -31.9% in test [1]; -13.7% in test [2]; -64.7% in test [3]; -13.7% in test [4]; -41.8% in test [5]; -41.7% in test [6].
`COc1cc2oc3cc(OC)c(OC)c(CC=C(C)C)c3c(=O)c2c(O)c1CC=C(C)C`: the growth inhibition in test [1] was -1.45%; in test [2] it was -30.6%; in test [3], 0.15%; in test [4], 5.8%; in test [5], -30.6%; in test [6], 21.2%.
Take `CCCCON1C[C@H](OC(C)=O)C(OC(C)=O)[C@H](OC(C)=O)C1` (stereo partly specified): the growth inhibition in test [1] is -44.8%; in test [2], -15.9%; in test [3], -39.1%; in test [4], -10.4%; in test [5], 16.9%; in test [6], -24.6%.
For the compound `O=c1c2ccccc2oc2cc3c(c(O)c12)CCCC3`, the growth inhibition in test [1] is -7.65%; in test [2] it was -13.9%; in test [3], -14.5%; in test [4], -6.95%; in test [5], 3.15%; in test [6] it was -2.95%.
For the compound `CCCCCCCCCCNC(=O)C(OC(C)=O)C(OC(C)=O)C(OC(C)=O)C(COC(C)=O)OC(C)=O` (stereo unspecified), the growth inhibition was 29.4% in test [1]; 12.6% in test [2]; 19.3% in test [3]; 32.1% in test [4]; 10.2% in test [5]; 40.4% in test [6].
For `CN(C)c1ncnc2c1cnn2-c1ccc(Cl)cc1`, the growth inhibition is -6.15% in test [1]; -6.2% in test [2]; -9.3% in test [3]; -36.6% in test [4]; -0.95% in test [5]; -8.45% in test [6].
